# Records with an inconclusive call do not appear. Where a call stands in place of a potency, no number is given. Calls of active or inactive are those of the source. Calls come from the whole dose curve; as a rule, active = well fitted cell-killing curve with a large enough effect; inconclusive = small, poorly fitted or top-dose-only effect; inactive = no such curve, though single readings can be large or run the other way.
# Assay: Quantitative High-Throughput drug screen in 47 multiple myeloma cell lines against the NCATS MIPE library collection: NCIH929_DSMZ cell viability assay (AID 1918978); note: nearly all actives have a fitted effect of over 35% in size
# Settings: NCI-H929 myeloma viability, CellTiter-Glo ATP, 48 h; series mostly up to 45.8 µM
# Description: PI: Beverly A. Mock Ph.D.
# Laboratory of Cancer Biology and Genetics,
# Center for Cancer Research, National Cancer Institute,
# National Institute of Health, Bethesda, Maryland
# Drug resistance and disease progression are common in multiple myeloma (MM) patients, underscoring the need for new therapeutic combinations. […] We hypothesized that effective combinations would reduce MYC expression and enhance p16 activity. […] These preclinical data identify potentially useful drug combinations for evaluation in drug-resistant MM and reveal potential mechanisms of combined drug sensitivity.
# Described herein is the primary MIPE qHTS used to cherrypick compounds. Validated compounds were then further tested for potential synergistic activiy.
# [1] Peat TJ, Gaikwad SM, Dubois W, Gyabaah-Kessie N, Zhang S, Gorjifard S, Phyo Z, Andres M, Hughitt VK, Simpson RM, Miller MA, Girvin AT, Taylor A, Williams D, D'Antonio N, Zhang Y, Rajagopalan A, Flietner E, Wilson K, Zhang X, Shinn P, Klumpp-Thomas C, McKnight C, Itkin Z, Chen L, Kazandijian D, Zhang J, Michalowski AM, Simmons JK, Keats J, Thomas CJ, Mock BA. Drug combinations identified by high-throughput screening promote cell cycle transition and upregulate Smad pathways in myeloma. Cancer Lett. 2023 Aug 1;568:216284. doi: 10.1016/j.canlet.2023.216284. Epub 2023 Jun 24. PMID: 37356470; PMCID: PMC10408729.
# SEQUENCE No. (e.g., 1, 2, 3, etc.); […] (e.g., Cells, Incubation, Reagent, etc.); VALUE and DESCRIPTION.
# 1; Cells; 5 uL; white, solid bottom 1536-well Greiner assay plate.
# 2; Compounds; 23 nL; Kalypsis pin tool (Wako USA) equipped with a 1536-well pin head to transfer to the assay plates.
# 3; Incubation; 48 hours; 37C incubation.
# 4; Reagent;5uL; CellTiter Glo (Promega).
# 5; Detector; 425V; Luminescence; Viewlux PerkinElmer.
# NOTES (numbers refer to Sequence numbers above)
# 1. The cell-based screening methods employed in this study were like those previously published. Briefly, the corresponding myeloma cell lines were screened in 1,536-well plates with 500 cells, 5-uL per well for inhibition of cell viability (assessed by measuring ATP levels with CellTiterGlo).
# 2. NCATS MIPE 4.0 library of approved and investigational drugs were added using the Kalypsis pin tool. Wells treated with DMSO only for 100% viability and media only for 0% viability were used as controls.
# 3. The assay plates were covered and incubated for 48 hours in a 37C, 5% CO2 incubator with controlled humidity.
# 4. After 48 hours, CellTilter-GloTM luminescent substrate mix (Promega) reagent was added to the assay plate and plates we incubated for 5 min at room temperature.
# 5. Signal was measured as median relative luminescence units on a ViewLux (PerkinElmer) multiplate reader.
# [1] Heske CM, Davis MI, Baumgart JT, Wilson K, Gormally MV, Chen L, Zhang X, Ceribelli M, Duveau DY, Guha R, Ferrer M, Arnaldez FI, Ji J, Tran HL, Zhang Y, Mendoza A, Helman LJ, Thomas CJ. Matrix Screen Identifies Synergistic Combination of PARP Inhibitors and Nicotinamide Phosphoribosyltransferase (NAMPT) Inhibitors in Ewing Sarcoma. Clin Cancer Res. 2017 Dec 1;23(23):7301-7311. doi: 10.1158/1078-0432.CCR-17-1121. Epub 2017 Sep 12. PMID: 28899971; PMCID: PMC6636827.
# Potency is the fitted concentration of half-maximal effect.
row,SMILES,Potency
1,O[C@@H](COc1cccc2ncccc12)CN1CCN(C2c3ccccc3[C@@H]3[C@H](c4ccccc42)C3(F)F)CC1 (stereo not given in full),11.8 µM (active)
2,COc1ccc2c(c1)CC[C@H]1[C@@H]2CC[C@]2(C)[C@@H](NCCCCCCN3C(=O)C=CC3=O)CC[C@H]12,inactive
3,CN1CC(=O)NC1=NC(=O)Nc1cccc(Cl)c1,16.6 µM (active)
4,CC(=O)OCC(=O)[C@@]12OC(C)(C)O[C@H]1C[C@H]1[C@@H]3C[C@H](F)C4=CC(=O)C=C[C@]4(C)[C@@]3(F)[C@@H](O)C[C@@]12C,inactive
5,CN(C)CCCNC(=O)c1ccc(-c2cc(O)c3ncccc3c2)cc1,23.5 µM (active)
6,COc1ccc(CCC(=O)Nc2nc3ccc(Cl)cc3s2)cc1OC,18.7 µM (active)
7,Cc1ccc(C2=Nc3ccc(Cl)cc3OC2)cc1,inactive
8,O=c1[nH]c(=O)n([C@H]2C[C@@H](O)[C@@H](CO)O2)cc1I,inactive
9,CN[C@H]1[C@@H](O[C@@H]2[C@H](O[C@@H]3[C@@H](O)[C@@H](O)[C@@H](N=C(N)N)[C@@H](O)[C@@H]3N=C(N)N)O[C@H](C)[C@@]2(O)C=O)O[C@@H](CO)[C@@H](O)[C@H]1O,inactive
10,c1ccc(CNc2nc(N3CCOc4ccccc43)nc3c2CCCC3)cc1,inactive
11,COc1cc2c(cc1OC)[C@@H]1Cc3ccc(OC)c(OC)c3CN1CC2,inactive
12,CC(C)n1c(C=C[C@H](O)C[C@H](O)CC(=O)O)c(-c2ccc(F)cc2)c2ccccc21,13.2 µM (active)
13,CN1N=C(N)c2cn([C@@H]3O[C@H](COP(=O)(O)O)[C@@H](O)[C@@H]3O)c3ncnc1c23,0.0469 µM (active)
14,CCN1C[C@H](C)n2c(c(O)c3c(=O)n(Cc4ccc(F)c(Cl)c4)nc(C(=O)NC)c32)C1=O,inactive
15,Cc1ccc2c(c1)c1c(n2CCc2ccc(C)nc2)CCN(C)C1,inactive
16,CN[C@@H]1[C@@H](O)[C@@H](O[C@@H]2[C@@H](O)[C@H](O[C@H]3O[C@H](CN)[C@@H](O)[C@H](O)[C@@H]3O)[C@@H](N)C[C@@H]2NC(=O)[C@@H](O)CN)OC[C@]1(C)O,inactive
17,CSc1cccc(Nc2ncc3cc(-c4c(Cl)cccc4Cl)c(=O)n(C)c3n2)c1,13.2 µM (active)
18,CN[C@@H](C)[C@H]1[C@H](O)C[C@@]2(C)[C@@H]3CC[C@H]4C(C)(C)[C@@H](NC)CC[C@@]45C[C@@]35CC[C@]12C,inactive
19,CC(C)[C@H](O)C(=O)N[C@@H](C)C(=O)N[C@@H]1C(=O)N(C)CCc2ccccc21,16.6 µM (active)
20,CCC[C@H](N[C@@H](C)C(=O)N1[C@@H]2CCCC[C@H]2C[C@H]1C(=O)O)C(=O)OCC,inactive

row,SMILES,Potency
1,Cc1cc(CS(=O)(=O)c2ccccc2)cc(OCc2ccc(CN3CCC[C@H]3CO)cc2)c1,inactive
2,O=C(NC[C@H](O)CO)c1ccncc1Nc1ccc(I)cc1F,8.33 µM (active)
3,C[C@H]1O[C@@H](n2cc(F)c(=O)[nH]c2=O)[C@H](O)[C@H]1O,inactive
4,C[C@@H]1C[C@H]2[C@@H]3CCC4=CC(=O)C=C[C@]4(C)[C@@]3(F)[C@@H](O)C[C@]2(C)[C@@]1(O)C(=O)CO,inactive
5,COc1cc2c(cc1Cc1cccc(Cl)c1F)c(=O)c(C(=O)O)cn2[C@H](CO)C(C)C,18.7 µM (active)
6,O=C1C(CCC(O)c2ccc(F)cc2)C(c2ccc(O)cc2)N1c1ccc(F)cc1 (stereo not given),inactive
7,Cc1cc(OCCCS(C)(=O)=O)cc(C)c1-c1cccc(COc2ccc3c(c2)OC[C@H]3CC(=O)O)c1,20.9 µM (active)
8,Cc1ccccc1C(=O)c1ccc(Nc2ccc(Br)cc2N)cc1Cl,23.5 µM (active)
9,CCCCC[C@H](O)C=C[C@H]1[C@H](O)CC(=O)[C@H]1CC=CCCCC(=O)O,16.6 µM (active)
10,c1ccc(-c2oc3ncnc(NC[C@@H]4CCCO4)c3c2-c2ccccc2)cc1,inactive
11,COc1cc2ncnc(Nc3cc(Br)c(O)c(Br)c3)c2cc1OC,inactive
12,C=CCc1cccc(C=NNC(=O)CN2CCN(Cc3ccccc3)CC2)c1O,26.4 µM (active)
13,CCOC(=O)[C@H]1O[C@H]1C(=O)N[C@@H](CC(C)C)C(=O)NCCC(C)C,inactive
14,CCC(=O)OCC(=O)[C@@]1(OC(=O)CC)[C@@H](C)C[C@@H]2[C@H]3CCC4=CC(=O)C=C[C@]4(C)[C@@]3(F)[C@@H](O)C[C@@]21C,inactive
15,CNC(=O)c1cc(COc2nnc(Nc3ccc(Cl)cc3)c3ccoc23)ccn1,inactive
16,CCC=CC[C@H]1C(=O)CC[C@@H]1CC(=O)OC,inactive
17,N#Cc1c(N(CC(=O)O)CC(=O)O)sc(C(=O)O)c1CC(=O)O,26.4 µM (active)
18,C[C@@H](O)[C@H]1C(=O)N2C(C(=O)OCOC(=O)C(C)(C)C)=C(SC3CN(C4=NCCS4)C3)[C@H](C)[C@H]12,inactive
19,CC1C(=O)OC2C(O)C34C5CC(C(C)(C)C)C36C(OC(=O)C6O)OC4(C(=O)O5)C12O (stereo not given),inactive
20,CN(C(Cc1ccc(OS(=O)(=O)c2cccc3cnccc23)cc1)C(=O)N1CCN(c2ccccc2)CC1)S(=O)(=O)c1cccc2cnccc12 (stereo not given),16.6 µM (active)

# Source: PubChem BioAssay (NCATS)
